The values below come from ChEMBL document CHEMBL2218924, “A broad activity screen in support of a chemogenomic map for kinase signalling research and drug discovery” (Biochem J, 2013).

Assay [1] deals with Tyrosine-protein kinase SYK (Homo sapiens) (UniProt P43405). Conditions: at 10 µM.
For assay [2], the target named is T1, Serine/threonine-protein kinase TAO1 (Homo sapiens) (UniProt Q7L7X3).
T1 sequence (whole entry): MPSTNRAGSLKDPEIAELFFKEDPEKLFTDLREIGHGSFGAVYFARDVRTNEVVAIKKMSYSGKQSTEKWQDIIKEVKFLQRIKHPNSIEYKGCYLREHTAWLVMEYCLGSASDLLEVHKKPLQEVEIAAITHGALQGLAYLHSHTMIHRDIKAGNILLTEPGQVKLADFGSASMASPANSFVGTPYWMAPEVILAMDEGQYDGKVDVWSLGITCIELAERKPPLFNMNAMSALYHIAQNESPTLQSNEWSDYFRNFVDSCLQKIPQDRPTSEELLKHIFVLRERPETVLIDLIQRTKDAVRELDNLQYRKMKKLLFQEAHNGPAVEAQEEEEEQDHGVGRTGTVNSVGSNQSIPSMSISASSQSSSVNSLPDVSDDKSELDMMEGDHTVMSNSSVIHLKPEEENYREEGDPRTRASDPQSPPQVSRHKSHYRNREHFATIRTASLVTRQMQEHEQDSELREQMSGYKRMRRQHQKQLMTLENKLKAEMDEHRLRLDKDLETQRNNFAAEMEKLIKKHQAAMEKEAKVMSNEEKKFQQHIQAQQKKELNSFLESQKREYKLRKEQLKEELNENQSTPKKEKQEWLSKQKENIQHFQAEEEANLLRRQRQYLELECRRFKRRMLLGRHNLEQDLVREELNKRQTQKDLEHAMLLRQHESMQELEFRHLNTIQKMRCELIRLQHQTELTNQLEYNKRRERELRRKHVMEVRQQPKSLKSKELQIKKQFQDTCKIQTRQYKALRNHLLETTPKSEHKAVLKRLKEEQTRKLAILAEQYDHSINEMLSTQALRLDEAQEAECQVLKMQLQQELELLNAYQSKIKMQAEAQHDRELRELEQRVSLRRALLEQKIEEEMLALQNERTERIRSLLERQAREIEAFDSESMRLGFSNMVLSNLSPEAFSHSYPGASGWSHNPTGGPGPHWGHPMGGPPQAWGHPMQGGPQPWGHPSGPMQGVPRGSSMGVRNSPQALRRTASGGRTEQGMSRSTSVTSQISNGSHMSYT
As to conditions: at 1 µM.

Assay [3] deals with T1, Serine/threonine-protein kinase TAO1 (Homo sapiens). As to conditions: at 10 µM.
Assay [4] concerns the target T2, Serine/threonine-protein kinase TAO2 (Homo sapiens) (UniProt Q9UL54).
T2 sequence (whole entry): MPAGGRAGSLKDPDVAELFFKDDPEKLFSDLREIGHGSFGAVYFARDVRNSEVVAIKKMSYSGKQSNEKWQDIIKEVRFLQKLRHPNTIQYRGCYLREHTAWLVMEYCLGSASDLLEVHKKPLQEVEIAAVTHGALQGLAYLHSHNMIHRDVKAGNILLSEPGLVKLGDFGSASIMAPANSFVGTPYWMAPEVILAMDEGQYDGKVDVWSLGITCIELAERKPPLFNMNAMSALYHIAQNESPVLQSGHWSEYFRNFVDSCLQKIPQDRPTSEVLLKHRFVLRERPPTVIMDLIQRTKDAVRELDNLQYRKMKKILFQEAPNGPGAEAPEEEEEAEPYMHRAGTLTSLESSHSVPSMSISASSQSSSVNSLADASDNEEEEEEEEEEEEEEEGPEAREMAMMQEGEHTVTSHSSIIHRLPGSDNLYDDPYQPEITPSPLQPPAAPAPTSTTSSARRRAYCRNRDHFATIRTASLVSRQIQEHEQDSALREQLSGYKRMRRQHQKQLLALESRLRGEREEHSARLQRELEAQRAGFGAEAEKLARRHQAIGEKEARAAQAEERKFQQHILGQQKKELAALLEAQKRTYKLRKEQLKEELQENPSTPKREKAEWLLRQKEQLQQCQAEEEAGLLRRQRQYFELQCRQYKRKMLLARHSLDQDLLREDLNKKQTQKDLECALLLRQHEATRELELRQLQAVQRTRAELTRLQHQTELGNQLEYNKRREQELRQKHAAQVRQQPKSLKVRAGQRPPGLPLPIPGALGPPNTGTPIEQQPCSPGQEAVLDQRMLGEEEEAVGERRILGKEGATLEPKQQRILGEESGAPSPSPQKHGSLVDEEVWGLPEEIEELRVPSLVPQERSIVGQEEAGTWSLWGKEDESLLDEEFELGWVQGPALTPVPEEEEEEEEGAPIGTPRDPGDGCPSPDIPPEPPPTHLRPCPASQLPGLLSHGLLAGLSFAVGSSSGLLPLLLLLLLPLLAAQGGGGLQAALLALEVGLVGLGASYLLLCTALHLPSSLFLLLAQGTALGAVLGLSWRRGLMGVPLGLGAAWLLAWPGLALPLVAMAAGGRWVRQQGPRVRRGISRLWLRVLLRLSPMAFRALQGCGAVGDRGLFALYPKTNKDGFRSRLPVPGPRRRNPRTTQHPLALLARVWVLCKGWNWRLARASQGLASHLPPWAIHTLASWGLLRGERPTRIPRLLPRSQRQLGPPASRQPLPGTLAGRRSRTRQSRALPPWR
As to conditions: at 1 µM.

In assay [5] the target is T2, Serine/threonine-protein kinase TAO2 (Homo sapiens). Conditions: at 10 µM.
In assay [6] the target is T3, Serine/threonine-protein kinase TAO3 (Homo sapiens) (UniProt Q9H2K8).
T3 sequence (whole entry): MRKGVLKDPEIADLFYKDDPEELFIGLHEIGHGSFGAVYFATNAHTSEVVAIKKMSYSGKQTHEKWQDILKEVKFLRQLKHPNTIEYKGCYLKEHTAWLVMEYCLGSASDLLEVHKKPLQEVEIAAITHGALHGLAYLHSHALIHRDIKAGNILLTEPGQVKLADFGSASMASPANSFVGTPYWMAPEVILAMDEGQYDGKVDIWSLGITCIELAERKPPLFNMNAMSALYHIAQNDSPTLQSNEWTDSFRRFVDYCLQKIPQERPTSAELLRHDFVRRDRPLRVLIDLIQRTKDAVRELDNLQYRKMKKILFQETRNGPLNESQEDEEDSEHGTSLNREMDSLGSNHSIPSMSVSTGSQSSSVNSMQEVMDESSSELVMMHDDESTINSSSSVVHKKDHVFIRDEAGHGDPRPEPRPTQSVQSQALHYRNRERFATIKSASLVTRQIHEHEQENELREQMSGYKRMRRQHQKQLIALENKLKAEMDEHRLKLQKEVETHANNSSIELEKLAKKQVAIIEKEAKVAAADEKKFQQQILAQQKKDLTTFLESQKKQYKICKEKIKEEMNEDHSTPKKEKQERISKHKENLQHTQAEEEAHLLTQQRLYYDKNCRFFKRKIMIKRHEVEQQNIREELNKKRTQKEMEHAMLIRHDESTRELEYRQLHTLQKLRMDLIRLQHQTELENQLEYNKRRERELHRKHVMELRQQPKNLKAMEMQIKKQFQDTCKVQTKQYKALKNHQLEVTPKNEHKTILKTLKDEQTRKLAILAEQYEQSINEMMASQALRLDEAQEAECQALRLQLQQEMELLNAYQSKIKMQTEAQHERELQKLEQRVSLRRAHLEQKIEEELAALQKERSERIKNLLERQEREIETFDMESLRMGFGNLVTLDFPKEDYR
As to conditions: at 1 µM.

Assay [7] concerns the target T3, Serine/threonine-protein kinase TAO3 (Homo sapiens). Conditions: at 10 µM.
Assay [8] addresses T4, Serine/threonine-protein kinase TBK1 (Homo sapiens) (UniProt Q9UHD2).
T4 sequence (whole entry): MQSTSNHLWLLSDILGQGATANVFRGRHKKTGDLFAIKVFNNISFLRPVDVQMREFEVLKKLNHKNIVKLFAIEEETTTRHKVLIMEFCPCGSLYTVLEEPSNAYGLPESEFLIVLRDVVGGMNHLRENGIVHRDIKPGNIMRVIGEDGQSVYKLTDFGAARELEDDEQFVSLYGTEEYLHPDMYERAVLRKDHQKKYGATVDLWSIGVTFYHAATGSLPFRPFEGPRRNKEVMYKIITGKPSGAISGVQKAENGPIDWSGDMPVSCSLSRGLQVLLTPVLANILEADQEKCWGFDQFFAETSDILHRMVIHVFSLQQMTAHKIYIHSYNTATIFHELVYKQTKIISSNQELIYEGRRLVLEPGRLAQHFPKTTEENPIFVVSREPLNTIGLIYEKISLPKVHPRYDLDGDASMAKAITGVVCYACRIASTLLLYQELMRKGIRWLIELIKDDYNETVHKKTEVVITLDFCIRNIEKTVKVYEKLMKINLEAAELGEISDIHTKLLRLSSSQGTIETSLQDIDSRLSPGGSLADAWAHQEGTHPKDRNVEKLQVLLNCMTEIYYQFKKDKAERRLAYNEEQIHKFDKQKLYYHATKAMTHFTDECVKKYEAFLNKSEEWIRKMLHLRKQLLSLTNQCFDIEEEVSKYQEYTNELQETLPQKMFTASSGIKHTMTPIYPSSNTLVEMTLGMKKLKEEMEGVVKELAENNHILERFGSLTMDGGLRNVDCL
As to conditions: at 1 µM.

In assay [9] the target is T4, Serine/threonine-protein kinase TBK1 (Homo sapiens). Conditions: at 10 µM.
The target in assay [10] is T5, TGF-beta receptor type-1 (Homo sapiens) (UniProt P36897).
T5 sequence (whole entry): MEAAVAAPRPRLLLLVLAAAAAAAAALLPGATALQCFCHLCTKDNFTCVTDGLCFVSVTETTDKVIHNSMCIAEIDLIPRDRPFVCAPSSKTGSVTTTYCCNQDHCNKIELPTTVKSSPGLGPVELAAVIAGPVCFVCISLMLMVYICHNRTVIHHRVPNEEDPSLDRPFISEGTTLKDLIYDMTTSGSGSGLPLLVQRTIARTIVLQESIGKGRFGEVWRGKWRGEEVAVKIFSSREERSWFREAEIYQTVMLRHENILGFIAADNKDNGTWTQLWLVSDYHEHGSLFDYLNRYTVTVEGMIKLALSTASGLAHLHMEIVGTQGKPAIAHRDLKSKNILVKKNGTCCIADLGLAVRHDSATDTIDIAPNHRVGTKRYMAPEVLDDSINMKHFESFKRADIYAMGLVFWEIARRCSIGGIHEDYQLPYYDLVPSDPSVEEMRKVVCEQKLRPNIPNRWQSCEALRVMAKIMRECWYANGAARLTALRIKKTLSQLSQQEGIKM
Conditions: at 1 µM.

Assay [11] addresses T5, TGF-beta receptor type-1 (Homo sapiens). Conditions: at 10 µM.
Assay [12] has as its target T6, Inhibitor of nuclear factor kappa-B kinase subunit alpha (Homo sapiens) (UniProt O15111).
T6 sequence (whole entry): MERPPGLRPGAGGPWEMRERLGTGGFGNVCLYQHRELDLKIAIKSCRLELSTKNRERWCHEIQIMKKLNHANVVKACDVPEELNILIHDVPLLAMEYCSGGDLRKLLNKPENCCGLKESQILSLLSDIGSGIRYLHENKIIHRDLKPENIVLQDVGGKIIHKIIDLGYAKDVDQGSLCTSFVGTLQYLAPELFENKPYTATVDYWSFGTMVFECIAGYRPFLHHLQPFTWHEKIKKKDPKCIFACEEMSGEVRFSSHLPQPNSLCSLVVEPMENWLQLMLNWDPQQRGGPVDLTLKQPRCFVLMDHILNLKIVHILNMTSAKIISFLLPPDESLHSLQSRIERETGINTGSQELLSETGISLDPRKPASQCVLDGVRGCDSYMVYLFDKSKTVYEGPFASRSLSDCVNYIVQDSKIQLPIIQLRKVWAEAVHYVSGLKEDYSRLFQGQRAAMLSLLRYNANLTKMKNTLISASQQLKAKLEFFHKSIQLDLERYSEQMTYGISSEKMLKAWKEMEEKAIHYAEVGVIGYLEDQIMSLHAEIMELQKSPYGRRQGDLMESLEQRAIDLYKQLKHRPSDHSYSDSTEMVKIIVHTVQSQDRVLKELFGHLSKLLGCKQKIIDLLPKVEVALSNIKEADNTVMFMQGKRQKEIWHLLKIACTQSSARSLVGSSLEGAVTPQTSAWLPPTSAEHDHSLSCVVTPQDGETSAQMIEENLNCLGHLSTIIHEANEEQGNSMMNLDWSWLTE
As to conditions: at 1 µM.

Assay [13] deals with T6, Inhibitor of nuclear factor kappa-B kinase subunit alpha (Homo sapiens). Conditions: at 10 µM.
The target in assay [14] is T7, Inhibitor of nuclear factor kappa-B kinase subunit beta (Homo sapiens) (UniProt O14920).
T7 sequence (whole entry): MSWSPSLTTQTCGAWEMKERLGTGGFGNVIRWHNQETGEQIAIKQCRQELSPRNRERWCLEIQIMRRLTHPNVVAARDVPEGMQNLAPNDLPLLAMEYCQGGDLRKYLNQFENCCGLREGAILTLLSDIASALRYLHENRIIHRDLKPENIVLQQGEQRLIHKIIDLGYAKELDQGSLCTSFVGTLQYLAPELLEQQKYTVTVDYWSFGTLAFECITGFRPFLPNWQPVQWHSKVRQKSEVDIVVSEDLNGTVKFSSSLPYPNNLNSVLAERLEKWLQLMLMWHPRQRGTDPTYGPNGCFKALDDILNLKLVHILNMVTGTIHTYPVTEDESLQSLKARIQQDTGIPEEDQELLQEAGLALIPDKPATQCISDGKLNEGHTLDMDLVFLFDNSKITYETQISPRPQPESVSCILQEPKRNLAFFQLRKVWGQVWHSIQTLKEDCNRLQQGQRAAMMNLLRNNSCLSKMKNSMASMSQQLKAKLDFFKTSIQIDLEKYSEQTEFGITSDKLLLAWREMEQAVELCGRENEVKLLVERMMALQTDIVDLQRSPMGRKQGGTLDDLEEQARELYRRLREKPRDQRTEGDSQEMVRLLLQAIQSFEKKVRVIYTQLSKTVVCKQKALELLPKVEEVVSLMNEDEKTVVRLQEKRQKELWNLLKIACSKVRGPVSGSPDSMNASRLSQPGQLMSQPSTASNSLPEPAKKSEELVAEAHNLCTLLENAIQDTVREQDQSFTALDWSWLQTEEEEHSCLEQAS
As to conditions: at 1 µM.

For assay [15], the target named is T7, Inhibitor of nuclear factor kappa-B kinase subunit beta (Homo sapiens). As to conditions: at 10 µM.

Turning to `Cn1c2ccccc2c2c3c(c4c5ccccc5n(CCC#N)c4c21)CNC3=O`, the residual activity in assay [1] amounted to 5%; in assay [2] it was 7%; in assay [3] it was 10%; in assay [4], 10%; in assay [5] it was 9%; in [6] it was 19%. Besides, the residual activity in assay [7] worked out at 16%; in [8] it was 11%; in [9] it was 9%; in assay [10] it was 69%; in [11], 63%; in assay [12], 48%. In addition, the residual activity in assay [13] turned out to be 19%; in assay [14], 72%; in assay [15], 63%.

As a reminder, the residual activity is the activity still measured, relative to the control.
